# Test results taken from PubChem BioAssay (NCI).
# Where “and” joins values, the source holds several entries; their conditions need not be identical. Equal values may be shown once. About 79,000 compounds went through this panel and 15% of them were active in at least one assay; those are over-represented in the sample as a whole. Values without a mark were called inactive. Calls of active or inactive are those of the source. Rule as the data show it: active = growth inhibition above about 70%; inactive = the rest.
# Key:
# [1] = NCI Yeast Anticancer Drug Screen. Data for the rad50 strain (AID 155);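 also: 0% = growth of vehicle-only cultures of the same strain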; conditions: S. cerevisiae rad50 strain growth inhibition, stronger effect = higher value
# Method in brief: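 Relative growth inhibition (compound vs vehicle) was measured in yeast with a defined repair-gene alteration.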
# [2] = NCI Yeast Anticancer Drug Screen. Data for the mec2-1 strain (AID 157); conditions: S. cerevisiae mec2-1 strain, stronger effect = higher value
# Method in brief: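 mec2-1 yeast strain, carrying an alteration in DNA damage repair or cell cycle control, was exposed to compounds; growth inhibition was measured relative to vehicle-treated controls.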
# [3] = NCI Yeast Anticancer Drug Screen. Data for the sgs1 mgt1 strain (AID 161);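 also: 0% = growth of cultures given vehicle only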; conditions: S. cerevisiae sgs1 mgt1 strain, stronger effect = higher value
# Method in brief: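 Percent growth inhibition was derived by comparing compound-exposed mutant yeast with vehicle-exposed cultures. The strain carries alterations in DNA damage repair.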
# [4] = NCI Yeast Anticancer Drug Screen. Data for the bub3 strain (AID 167); conditions: S. cerevisiae bub3 mutant strain, stronger effect = higher value
# Method in brief: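 Screening used yeast with an engineered genetic alteration affecting cell cycle control. Compound-exposed cultures were compared with vehicle cultures, and reduced growth was taken as inhibition.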
# [5] = NCI Yeast Anticancer Drug Screen. Data for the mlh1 rad18 strain (AID 175); conditions: S. cerevisiae mlh1 rad18 strain growth inhibition, stronger effect = higher value
# Method in brief: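 Growth inhibition of the yeast strain was measured after compound exposure and expressed relative to vehicle-treated controls. The strain carries defined defects in DNA damage repair.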
# [6] = NCI Yeast Anticancer Drug Screen. Data for the cln2 rad14 strain (AID 165);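 also: 0% = growth equal to vehicle treated cultures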; conditions: S. cerevisiae cln2 rad14 strain, stronger effect = higher value
# Method in brief: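 Yeast carrying cln2 and rad14 alterations (cell cycle control and DNA damage repair) were exposed to compounds. Growth inhibition was measured against vehicle-treated controls.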
# [7] = at 5.0 µM (retest, dose inferred, filed as 0.5)
# [8] = at 50.0 µM (retest, dose inferred, filed as 5.0)
SMILES,"growth inhibition [1, 7]","growth inhibition [1, 8]",growth inhibition ([1]; at 50.0 µM),"growth inhibition [2, 7]","growth inhibition [2, 8]",growth inhibition ([2]; at 50.0 µM),"growth inhibition [3, 7]","growth inhibition [3, 8]",growth inhibition ([3]; at 50.0 µM),"growth inhibition [4, 7]","growth inhibition [4, 8]",growth inhibition ([4]; at 50.0 µM),"growth inhibition [5, 7]","growth inhibition [5, 8]",growth inhibition ([5]; at 50.0 µM),"growth inhibition [6, 7]","growth inhibition [6, 8]",growth inhibition ([6]; at 50.0 µM)
O=[N+]([O-])c1ccc2nc(CCl)[nH]c2c1,46%,80% (active),73.2% (active),37%,74% (active),65.5%,42%,83% (active),75% (active),43%,84% (active),74% (active),49%,87% (active),73.3% (active),,,
O=C(O)CNc1ccc2c(c1)Cc1cc(Br)ccc1-2,19%,88% (active),97.2% (active),-1%,87% (active),96.2% (active),,,,-1%,85% (active),96.5% (active),45%,96% (active),97.7% (active),-3%,59%,88.9% (active)
O=S(=O)(CCCl)Cc1ccccc1,-145%,-144%,5.2%,-45%,-39%,-0.4%,,,,-69%,-66%,10.7%,-144%,-100%,10.8%,-50%,-50%,10.7%
O=C(Cc1ccccc1)NC(C(=O)c1ccccc1)c1ccccc1 (stereo not drawn),36%,55%,75.5% (active),21%,40%,31.1%,,,,48%,72% (active),83.2% (active),35%,53%,73.7% (active),25%,26%,57%
O=C1c2ccccc2C2(O)c3cc4ccccc4cc3OC12O (stereo not drawn),-7%,41%,52.2%,-15%,19%,52.2%,-16%,6%,43%,-6%,59%,44%,-24%,55%,72.7% (active),,,
CC(=O)N=C1N(/C=C2\C(=O)Oc3ccccc3C2=O)C(=O)/C(=C/c2ccc(Cl)cc2Cl)N1C,1%,92% (active),91.8% (active),11%,96% (active),95% (active),7%,90% (active),94.2% (active),23%,87% (active),93.4% (active),-4%,91% (active),91.6% (active),,,
COC(=O)C1C(C(=O)OC)C2(OC(c3ccc(Cl)cc3)=CC2=O)C12OC(c1ccc(Cl)cc1)=CC2=O (stereo not drawn),2%,74% (active),89.8% (active),12%,99% (active),92% (active),12%,96% (active),90% (active),,,,13%,98% (active),87.2% (active),4%,63%,89.8% (active)
OCC(O)C(O)C(O)C(O)C(SCc1ccccc1)SCc1ccccc1 (stereo not drawn),,,9.5% and -3.9% and -5.4%,,,-1.5% and -0.6% and 8.55%,,,6.25% and -7.1% and 8.7%,,,-3.7% and -7.25% and 2.05%,,,10.1% and 3.6% and 10.6%,,,-9.4% and -3.35% and -11.2%
Cc1ccc(NC(=O)CC2SC(=Nc3ccc(Cl)cc3)NC2=O)cc1C (stereo not drawn),79% (active),-11%,99.2% (active),57%,5%,99.5% (active),,,,89% (active),11%,99.1% (active),31%,12%,99.2% (active),41%,18%,98.3% (active)
CCCCCCCCN(CCCCCCCC)CC(O)c1ccc2cc3c(nc2c1)CCCC3 (stereo not drawn),-3%,94% (active),98.7% (active),13%,93% (active),81.4% (active),,,,10%,94% (active),97.7% (active),14%,96% (active),98.3% (active),-2%,94% (active),97.7% (active)
O=C(C[n+]1ccccc1)c1ccc2ccc3ccc(Cl)cc3c2c1,4%,67%,59.1%,0%,26%,32%,3%,56%,35.5%,-2%,46%,2.15%,29%,82% (active),72.5% (active),,,
N=C(N)c1cccc(-c2ccc(-c3ccccc3)o2)c1,-3%,62%,92.2% (active),4%,72% (active),89.8% (active),,,,3%,71% (active),79% (active),-11%,85% (active),97% (active),2%,67%,93.8% (active)
Cc1c2cnccc2c(C)c2c1sc1ccccc12,92% (active),88% (active),96.5% (active),80% (active),96% (active),73.5% (active),87% (active),96% (active),90.2% (active),56%,93% (active),81.3% (active),96% (active),92% (active),97.7% (active),,,
O=C(OCc1ccccc1)c1ccccc1Cl,3%,21%,50.4%,-3%,0%,14.1%,2%,14%,40.2%,10%,19%,30.9%,3%,14%,82.8% (active),,,
CN(C)c1ccc(C(=O)C2CCCC(C)(C)C2)cc1 (stereo not drawn),22%,65%,90.7% (active),24%,78% (active),93.5% (active),,,,57%,47%,86.9% (active),24%,68%,94.8% (active),7%,27%,88.3% (active)
Oc1c(Cl)cc(Cl)c(Cc2c(Cl)cc(Cl)c(O)c2Cl)c1Cl,98% (active),97% (active),65.8%,98% (active),98% (active),3.5%,,,,97% (active),97% (active),-3.05%,99% (active),96% (active),46.6%,98% (active),97% (active),19.5%
Cc1c(Cl)cc2[nH]c(C(F)(F)F)nc2c1Cl,3%,66%,63%,8%,76% (active),75.2% (active),,,,2%,56%,41.5%,3%,72% (active),70.5% (active),10%,71% (active),65.1%
CC(NNC(=S)N1CCCC1)c1ccccn1 (stereo not drawn),63%,97% (active),98.8% (active),52%,98% (active),98.7% (active),63%,98% (active),98.9% (active),53%,98% (active),99.2% (active),60%,98% (active),98.8% (active),,,
OC1CN(C2CCCCC2)CC1C1(O)CCN(C2CCCCC2)C1 (stereo not drawn),0%,6%,20.1%,1%,5%,-2.75%,0%,11%,12.8%,,,,3%,10%,20.2%,4%,10%,65.7%
CCOC(=O)C(=NNc1ccccc1)C(=O)OCC,2%,50%,42.4%,-3%,2%,33.2%,-4%,16%,42.5%,,,,1%,25%,62.9%,-1%,4%,-14.6%
CN(C)C1CCC2C3CCC4=CC(=O)CCC4(C)C3CCC21C (stereo not drawn),2%,28%,77.1% (active),17%,21%,48%,8%,39%,69.5%,2%,-63%,40%,2%,35%,51.7%,,55%,47.1%
CSc1nc2nn(Cc3ccccc3)cc2c(=O)[nH]1,-6%,22%,-7.95%,10%,19%,-4.85%,9%,21%,2.4%,,,,20%,39%,11.8%,17%,50%,-22.8%
Cc1ccccc1N=Nc1ccccc1,21%,98% (active),99.4% (active),17%,99% (active),99.4% (active),22%,99% (active),99.5% (active),,,,39%,98% (active),99.4% (active),12%,98% (active),99.3% (active)
CN(C)c1ccc(C(O)(Cc2cccnc2)c2ccc(N(C)C)cc2)cc1,-3%,2%,39.2%,-4%,6%,36.8%,,,,-3%,1%,72% (active),-5%,8%,54.9%,-1%,-4%,13.3%
CN(C)CCC[Si]1(C)c2ccccc2CCc2ccccc21,-6%,16%,82.8% (active),-5%,15%,40%,-5%,17%,57.4%,,,,-3%,26%,78.8% (active),-2%,-5%,19.9%
O=C(O)c1cc(-c2ccc3c(c2)Nc2ccccc2S3)nc2ccc(F)cc12,16%,98% (active),99% (active),-40%,98% (active),99.1% (active),12%,99% (active),98.8% (active),33%,97% (active),98% (active),18%,96% (active),98.7% (active),,,
CCOC(=O)c1c(N)c(=O)n2c3c(cccc13)CC2,0%,92% (active),96.9% (active),-2%,98% (active),97.5% (active),0%,99% (active),97.7% (active),,,,21%,98% (active),98.6% (active),7%,59%,98.7% (active)
